Measured values reported in PubChem BioAssay (NCI).
This is part of a sample that, as a whole, favours compounds with a hit. Of some 83,000 tested, about 20% had one in any assay.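 96-well plates, one dose, 48 hours. Percent growth reported; active if below 10.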 Active and inactive are the calls of the source.

Assays:
Assay in all cases: NCI-60 one-dose screen, 48 h (100 = growth as untreated, 0 = no growth, -100 = all killed)
Settings in all cases: 10 µM unless noted
SK-MEL-2 melanoma = system: SK-MEL-2 melanoma
EKVX NSCLC = system: EKVX NSCLC
SN12C renal = system: SN12C renal
UO-31 renal = system: UO-31 renal
TK-10 renal = system: TK-10 renal
ACHN renal = system: ACHN renal
CAKI-1 renal = system: CAKI-1 renal
A498 renal = system: A498 renal
CCRF-CEM leukemia = system: CCRF-CEM leukemia
MOLT-4 leukemia = system: MOLT-4 leukemia
SR leukemia = system: SR leukemia
RPMI-8226 leukemia = system: RPMI-8226 leukemia
OVCAR-8 ovarian = system: OVCAR-8 ovarian
OVCAR-5 ovarian = system: OVCAR-5 ovarian
OVCAR-4 ovarian = system: OVCAR-4 ovarian
SK-OV-3 ovarian = system: SK-OV-3 ovarian
IGROV1 ovarian = system: IGROV1 ovarian
OVCAR-3 ovarian = system: OVCAR-3 ovarian
HS 578T breast = system: HS 578T breast
NCI/ADR-RES ovarian = system: NCI/ADR-RES ovarian

Measured: growth

O=C(CCCCCCCn1cc(-c2cccnc2)nn1)Nc1ccccc1-c1ccccc1
inactive: SK-MEL-2 melanoma 87.9% | EKVX NSCLC 64.9% | SN12C renal 25.8% | UO-31 renal 62% | TK-10 renal 84% | ACHN renal 54.8% | CAKI-1 renal 17% | A498 renal 83.3% | CCRF-CEM leukemia 59.9% | MOLT-4 leukemia 47.4% | SR leukemia 49.2% | RPMI-8226 leukemia 30.5% | OVCAR-8 ovarian 20% | OVCAR-5 ovarian 62.6% | OVCAR-4 ovarian 41.7% | SK-OV-3 ovarian 61.7% | IGROV1 ovarian 28.3% | OVCAR-3 ovarian 48.8% | HS 578T breast 66.4% | NCI/ADR-RES ovarian 24.1%

O=C1c2ccccc2C(=O)c2cc(Cn3cc[n+](Cc4ccc5ccccc5c4)c3)ccc21
inactive: SK-MEL-2 melanoma 89.1% | EKVX NSCLC 70.9% | SN12C renal 74.4% | UO-31 renal 82.5% | TK-10 renal 107% | ACHN renal 108% | CAKI-1 renal 96.5% | A498 renal 98.3% | CCRF-CEM leukemia 71% | MOLT-4 leukemia 79.1% | SR leukemia 73.7% | RPMI-8226 leukemia 17.2% | OVCAR-8 ovarian 89.5% | OVCAR-5 ovarian 84.6% | OVCAR-4 ovarian 58.7% | IGROV1 ovarian 29.6% | OVCAR-3 ovarian 40.8% | HS 578T breast 92.6% | NCI/ADR-RES ovarian 104%

CC(=O)c1sc(-c2ccccc2)cc1N
inactive: SK-MEL-2 melanoma 109% | EKVX NSCLC 44.4% | SN12C renal 96.1% | UO-31 renal 88.6% | TK-10 renal 101% | ACHN renal 104% | CAKI-1 renal 92.9% | A498 renal 84.4% | CCRF-CEM leukemia 96.6% | MOLT-4 leukemia 91.7% | SR leukemia 88.4% | RPMI-8226 leukemia 98.1% | OVCAR-8 ovarian 92.8% | OVCAR-5 ovarian 100% | OVCAR-4 ovarian 94.2% | SK-OV-3 ovarian 89.6% | IGROV1 ovarian 105% | OVCAR-3 ovarian 103% | HS 578T breast 89.1% | NCI/ADR-RES ovarian 105%

CC(C)CCC[C@@H](C)[C@H]1CCC2C3=CCC4C(=O)C=CC(=O)C4C3CC[C@@]21C (some centres undefined)
active: SK-MEL-2 melanoma -16.4% | EKVX NSCLC -10% | UO-31 renal -67.9% | TK-10 renal -36.6% | ACHN renal 4.54% | CAKI-1 renal -56.3% | A498 renal -6.21% | RPMI-8226 leukemia 8.72% | OVCAR-8 ovarian 0.168% | OVCAR-5 ovarian 7.74% | OVCAR-4 ovarian -9.33% | IGROV1 ovarian -63.2% | OVCAR-3 ovarian 2.72% | HS 578T breast 8.12% | NCI/ADR-RES ovarian 7.87%
inactive: SN12C renal 20.1% | CCRF-CEM leukemia 17% | MOLT-4 leukemia 10.4% | SR leukemia 13.2% | SK-OV-3 ovarian 10.5%

COc1ccc(C2CC(c3ccc4ccccc4c3)=NN2c2nc(O)c(C3=c4cc(Cl)ccc4=NC3=O)s2)cc1 (centres undefined)
active: SK-MEL-2 melanoma -77% | EKVX NSCLC -74.3% | SN12C renal -30.5% | UO-31 renal -85% | TK-10 renal -66.6% | ACHN renal -63.8% | CAKI-1 renal -50.4% | A498 renal -84.3% | CCRF-CEM leukemia -19% | MOLT-4 leukemia -21.5% | SR leukemia -34.4% | RPMI-8226 leukemia -3.59% | OVCAR-8 ovarian -16.1% | OVCAR-5 ovarian -7.92% | OVCAR-4 ovarian -61.5% | IGROV1 ovarian -11.5% | OVCAR-3 ovarian -83.1% | HS 578T breast -5.85%
inactive: NCI/ADR-RES ovarian 58.8%

C/C(=N\NC(N)=S)c1nc2ccc(Cl)cc2[nH]1
inactive: SK-MEL-2 melanoma 32.1% | EKVX NSCLC 63.3% | SN12C renal 48.5% | UO-31 renal 41.9% | TK-10 renal 33.9% | ACHN renal 19.6% | CAKI-1 renal 26.9% | A498 renal 53.3% | CCRF-CEM leukemia 32.8% | MOLT-4 leukemia 30.4% | SR leukemia 30.5% | RPMI-8226 leukemia 57.6% | OVCAR-8 ovarian 39.1% | OVCAR-5 ovarian 69.8% | OVCAR-4 ovarian 32.3% | SK-OV-3 ovarian 47.1% | IGROV1 ovarian 58.9% | OVCAR-3 ovarian 50.1% | NCI/ADR-RES ovarian 31.1%

Cc1nc(Nc2ccc(S(=O)(=O)Nc3cc(C)on3)cc2)c2ccccc2n1
inactive: SK-MEL-2 melanoma 102% | EKVX NSCLC 90% | SN12C renal 102% | UO-31 renal 84.2% | TK-10 renal 99.7% | ACHN renal 107% | CAKI-1 renal 90.7% | A498 renal 94.3% | CCRF-CEM leukemia 103% | MOLT-4 leukemia 104% | SR leukemia 111% | RPMI-8226 leukemia 111% | OVCAR-8 ovarian 104% | OVCAR-5 ovarian 101% | OVCAR-4 ovarian 105% | SK-OV-3 ovarian 93% | IGROV1 ovarian 96.9% | OVCAR-3 ovarian 103% | HS 578T breast 108% | NCI/ADR-RES ovarian 107%

O=c1oc2ccc(Cl)cc2cc1-c1cs/c(=N/N=C\c2ccc(Cl)cc2)n1/N=C/c1ccc(Cl)cc1
inactive: SK-MEL-2 melanoma 92.6% | EKVX NSCLC 107% | SN12C renal 94% | UO-31 renal 90.1% | TK-10 renal 99.4% | ACHN renal 112% | CAKI-1 renal 110% | A498 renal 83.9% | CCRF-CEM leukemia 104% | MOLT-4 leukemia 93.8% | SR leukemia 83.4% | RPMI-8226 leukemia 103% | OVCAR-8 ovarian 96.5% | OVCAR-5 ovarian 107% | OVCAR-4 ovarian 98.5% | SK-OV-3 ovarian 111% | IGROV1 ovarian 108% | OVCAR-3 ovarian 106% | HS 578T breast 101% | NCI/ADR-RES ovarian 106%

O=[N+]([O-])c1ccc2[nH]cc(-c3c4ccsc4cc4[nH]c5ccc([N+](=O)[O-])cc5c34)c2c1
inactive: EKVX NSCLC 29% | SN12C renal 21.7% | UO-31 renal 22.9% | TK-10 renal 30.9% | ACHN renal 24.5% | CAKI-1 renal 26.2% | SR leukemia 10.2% | OVCAR-5 ovarian 10.9% | OVCAR-4 ovarian 35.1% | IGROV1 ovarian 21.9% | HS 578T breast 26.6%
active: SK-MEL-2 melanoma 2.1% | A498 renal -16.6% | CCRF-CEM leukemia 7.42% | MOLT-4 leukemia 5.22% | RPMI-8226 leukemia 9.85% | OVCAR-8 ovarian 7.43% | OVCAR-3 ovarian -21.3% | NCI/ADR-RES ovarian -14.1%

CCCCN(CCCC)CCCn1c(=O)c2sc3ncccc3c2n2nnc(-c3ccccc3)c12
active: EKVX NSCLC -3.24% | CAKI-1 renal -87.9%
inactive: SK-MEL-2 melanoma 107% | SN12C renal 99.3% | UO-31 renal 48.1% | TK-10 renal 118% | ACHN renal 97% | A498 renal 117% | CCRF-CEM leukemia 90.8% | MOLT-4 leukemia 94.5% | SR leukemia 99.2% | RPMI-8226 leukemia 96.4% | OVCAR-8 ovarian 96.4% | OVCAR-5 ovarian 97.1% | OVCAR-4 ovarian 103% | IGROV1 ovarian 80.5% | OVCAR-3 ovarian 120% | HS 578T breast 110% | NCI/ADR-RES ovarian 108%

O=C1c2ccccc2C2(c3ccc(O)cc3)c3ccccc3Oc3cccc1c32 (centres undefined)
active: SR leukemia 9.2%
inactive: SK-MEL-2 melanoma 25.4% | EKVX NSCLC 45.7% | SN12C renal 37.5% | UO-31 renal 45.7% | TK-10 renal 84.3% | ACHN renal 43.4% | CAKI-1 renal 45.9% | A498 renal 47.1% | CCRF-CEM leukemia 14.8% | MOLT-4 leukemia 24.8% | RPMI-8226 leukemia 17.8% | OVCAR-8 ovarian 66.8% | OVCAR-5 ovarian 30.7% | OVCAR-4 ovarian 86.9% | SK-OV-3 ovarian 25.7% | IGROV1 ovarian 59.9% | OVCAR-3 ovarian 11.2% | HS 578T breast 25.8% | NCI/ADR-RES ovarian 11.1%

N#Cc1c(-c2ccccc2)nc(SCC2CO2)nc1N1CCOCC1 (centres undefined)
inactive: SK-MEL-2 melanoma 66.9% | EKVX NSCLC 78.4% | SN12C renal 69.9% | UO-31 renal 29.5% | TK-10 renal 68.6% | ACHN renal 59.2% | CAKI-1 renal 38.6% | CCRF-CEM leukemia 96.6% | MOLT-4 leukemia 68.6% | SR leukemia 72.5% | RPMI-8226 leukemia 47.9% | OVCAR-8 ovarian 81.8% | OVCAR-5 ovarian 60.8% | OVCAR-4 ovarian 71.1% | IGROV1 ovarian 38.1% | OVCAR-3 ovarian 61.7% | HS 578T breast 50% | NCI/ADR-RES ovarian 76.2%
active: A498 renal -15.2%

O=c1[nH]c(NCc2nnnn2-c2ccc(Br)cc2)nc2sc3c(c12)CCCC3
inactive: SK-MEL-2 melanoma 108% | EKVX NSCLC 96.3% | SN12C renal 97.6% | UO-31 renal 77.9% | TK-10 renal 98.1% | ACHN renal 98.9% | CAKI-1 renal 89.6% | A498 renal 84.6% | CCRF-CEM leukemia 90.8% | MOLT-4 leukemia 76.9% | SR leukemia 86.3% | RPMI-8226 leukemia 87.3% | OVCAR-8 ovarian 81.4% | OVCAR-5 ovarian 100% | OVCAR-4 ovarian 95.2% | SK-OV-3 ovarian 90.6% | IGROV1 ovarian 104% | OVCAR-3 ovarian 97.8% | HS 578T breast 100% | NCI/ADR-RES ovarian 103%

N#Cc1c(N)n2c(nc1=Nc1ccc([N+](=O)[O-])cc1)sc1cc(Cl)ccc12
inactive: SK-MEL-2 melanoma 99.4% | EKVX NSCLC 84.3% | SN12C renal 89.4% | UO-31 renal 75.2% | TK-10 renal 148% | ACHN renal 90.7% | CAKI-1 renal 85.2% | A498 renal 102% | CCRF-CEM leukemia 83.6% | MOLT-4 leukemia 93.4% | SR leukemia 34.7% | RPMI-8226 leukemia 49.7% | OVCAR-8 ovarian 94.5% | OVCAR-5 ovarian 101% | OVCAR-4 ovarian 86.1% | SK-OV-3 ovarian 76.4% | IGROV1 ovarian 82.3% | OVCAR-3 ovarian 108% | HS 578T breast 79% | NCI/ADR-RES ovarian 95.2%

C/C(Cc1ccc(Cl)cc1)=C(/c1ccc(Cl)cc1)c1ccc(OCCN(C)C)cc1
active: SR leukemia -41.1% | RPMI-8226 leukemia -41.4%
inactive: SK-MEL-2 melanoma 109% | EKVX NSCLC 81.8% | SN12C renal 47.9% | UO-31 renal 65% | TK-10 renal 82.9% | ACHN renal 82.8% | CAKI-1 renal 54.6% | A498 renal 80.8% | CCRF-CEM leukemia 39.5% | MOLT-4 leukemia 31.7% | OVCAR-8 ovarian 69.2% | OVCAR-5 ovarian 81.2% | OVCAR-4 ovarian 40.3% | SK-OV-3 ovarian 110% | IGROV1 ovarian 56.4% | OVCAR-3 ovarian 57.2% | HS 578T breast 61% | NCI/ADR-RES ovarian 77.5%

COc1c(C)cnc(CSc2nc(-c3ccc(C)cc3)cn2-c2ccc(Cl)cc2)c1C
inactive: SK-MEL-2 melanoma 83% | EKVX NSCLC 92.1% | SN12C renal 94.4% | UO-31 renal 63.2% | TK-10 renal 101% | ACHN renal 98.9% | CAKI-1 renal 91.1% | A498 renal 93.9% | CCRF-CEM leukemia 99.8% | MOLT-4 leukemia 73.5% | SR leukemia 74.8% | RPMI-8226 leukemia 89.9% | OVCAR-8 ovarian 98.5% | OVCAR-5 ovarian 97.5% | OVCAR-4 ovarian 90.2% | SK-OV-3 ovarian 91% | IGROV1 ovarian 93.4% | OVCAR-3 ovarian 93.5% | HS 578T breast 105% | NCI/ADR-RES ovarian 95.5%
